Assay outcomes: PubChem BioAssay, National Center for Advancing Translational Sciences (NCATS)
Rab9 promoter act – Rab9 promoter activation | 2.8% of 320,000 active | Huh7 Rab9 promoter-luciferase reporter, luminescence, 24 h | Potency, µM (highest dose often 9.22 µM), for inactives: top-dose activation, negative = inhibition, usual class: activators; further: % of control where 0% means no effect; nearly all actives have a fitted effect of over 60% in size
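Using Huh7 cells stably transfected with Rab9 promoter–luciferase, compounds were incubated 24 h at 37 °C, 5% CO2; luciferase luminescence was read 10 min after reagent addition.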
Luc counter – blocks Kinase-Glo luciferase, a counter-screen artifact. Q27757. Kinase-Glo luciferase, ATP luminescence, 8 min. Potency, µM (series often up to 38.3 µM), without a hit: at the highest dose activity change, negative = inhibition, most hits filed as inhibitors. 0.28% of 200,000 active. AID 1379; further: on the % scale 0 is the no-effect control and ±100 the full control effect; nearly all actives have a fitted effect of over 60% in size
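Compounds were added to a substrate mix at pH 7.2 (50 mM imidazole, 10 uM ATP, within the enzyme's linear range), followed by Kinase-Glo detection reagent; luminescence was measured after 8 minutes at ambient temperature.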
SMN2 splice enh – increases expression of the SMN2 splice variant. HEK293 SMN2-luciferase splicing reporter, luminescence, 30-36 h. Potency, µM (titrated, usually from 46.1 µM), without a hit: top-dose activity change, positive = activation, hits mostly activators. 2.8% of 210,000 active; further: % of control where 0% means no effect; nearly all actives have a fitted effect of over 55% in size
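HEK293 cells carry an SMN2 […]–luciferase reporter in which exon 7 inclusion puts luciferase in frame. Cells were plated 10-12 h before compound addition, then incubated 30-36 h at 37C. ONE-Glo luminescence was read; sodium butyrate at 4.5 mM final served as control.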
FLuc counter – inhibits or activates purified firefly luciferase, miR-21 counter-screen. P08659. purified FLuc, Km substrates, luminescence inhibition. Potency, µM (top dose mostly 57.5 µM), for inactives: at the highest dose activity change, negative = inhibition, most hits filed as inhibitors. 6.9% of 360,000 active. AID 588342;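 further: plate controls were vehicle for no effect and reference inhibitor for full effect; nearly all actives have a fitted effect of over 55% in size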
Target sequence (P08659 whole entry, looked up): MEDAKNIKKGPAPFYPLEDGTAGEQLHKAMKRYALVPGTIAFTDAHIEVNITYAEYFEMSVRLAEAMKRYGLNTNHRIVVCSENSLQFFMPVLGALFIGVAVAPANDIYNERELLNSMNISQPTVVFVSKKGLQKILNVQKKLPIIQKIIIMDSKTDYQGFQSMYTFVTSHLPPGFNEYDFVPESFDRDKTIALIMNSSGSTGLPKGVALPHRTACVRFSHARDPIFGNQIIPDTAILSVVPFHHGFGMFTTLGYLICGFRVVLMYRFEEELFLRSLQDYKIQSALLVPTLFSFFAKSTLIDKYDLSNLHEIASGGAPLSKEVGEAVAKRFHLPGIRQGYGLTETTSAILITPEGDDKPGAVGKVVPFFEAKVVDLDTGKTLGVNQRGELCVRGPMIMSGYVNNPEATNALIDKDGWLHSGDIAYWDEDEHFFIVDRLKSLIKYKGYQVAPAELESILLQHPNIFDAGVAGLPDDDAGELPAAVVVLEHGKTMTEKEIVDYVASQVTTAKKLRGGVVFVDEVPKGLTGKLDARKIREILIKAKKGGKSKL
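Biochemical qHTS of compounds, final roughly 60 µM downward over six points, against 10 nM purified firefly luciferase using Km concentrations of substrates (10 uM D-luciferin, 10 uM ATP) in Tris acetate pH 7.5 buffer; luminescence output.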
NPC1 promoter act – NPC1 promoter activation. Huh7 NPC1 promoter luciferase reporter, 24 h. Potency, µM (top dose mostly 9.22 µM), inactives show at the highest dose activation, usual class: activators. 2.4% of 320,000 active. AID 485313; further: % of control where 0% means no effect; nearly all actives have a fitted effect of over 60% in size
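Stable NPC1-promoter luciferase Huh7 line; cpd (DMSO) 24 h, 37 °C, 5% CO2; Amplite luciferase reagent 10 min RT; luminescence readout. qHTS format.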
* hit, by the source's call. The list is not random: actives were taken first. Their share in the collection is about 7.3%. The call rests on the fitted dose curve; in most records, active means well fitted curve in the direction sought with a large enough effect; inconclusive means small, poorly fitted or top-dose-only effect, or another doubt; inactive means no such curve, though single readings can be large; an effect the other way counts as inactive or inconclusive. Potency means the concentration at half of the fitted maximal effect.

Screening C=CCCCCCCC=C returned SMN2 splice enh 0.0%.
For O=C(CNC(=O)c1ccco1)Nc1ccc(N2CCCCCC2)cc1 the results were Rab9 promoter act 27.9%, FLuc counter 16.9µM* and NPC1 promoter act 29.2%.
`S=C(Nc1ccccc1Cl)Nc1ccc(Cl)cc1Cl` gave Rab9 promoter act 12.3%, Luc counter -2.5%, SMN2 splice enh -26.1%, FLuc counter -6.3% and NPC1 promoter act 3.2%.
Screening Nc1ccc2nc3c(=O)n(CCc4ccccc4)c(=O)[nH]c3nc2c1 returned Rab9 promoter act 17.2%, FLuc counter -13.6% and NPC1 promoter act -1.4%.
For CN(C)/C=C/C(=O)c1ccc(Oc2ccccc2)cc1 the results were Rab9 promoter act 1.41µM*, Luc counter -6.0%, SMN2 splice enh 12.6µM*, FLuc counter 4.26µM* and NPC1 promoter act inconclusive.
Screening COc1cccc(-c2nnc(SCC(=O)N3CCCCC3)o2)c1 returned SMN2 splice enh 24.8% and FLuc counter inconclusive.
For Fc1ccccc1Nc1nc2ccccc2o1 the results were Rab9 promoter act 0.398µM*, FLuc counter 1.51µM* and NPC1 promoter act 0.708µM*.
`Cc1ccc(CN2CCCn3nc(C(=O)NCCc4cccc(C)c4)cc3C2=O)cc1` gave FLuc counter -5.8%.
Screening C=CCn1c(-c2ccccc2)c[nH]c1=S returned Rab9 promoter act 28.0%, Luc counter -14.3%, SMN2 splice enh -2.2%, FLuc counter 26.9µM* and NPC1 promoter act 24.3%.
`O=c1c2cc(-c3ccccc3)sc2nc2n1N=C(c1ccccc1)CS2` gave Rab9 promoter act 1.78µM*, FLuc counter 1.9µM* and NPC1 promoter act 2µM*.
`O=C(Nc1cccc(-n2cnnn2)c1)c1cc(Cl)nc(Cl)c1` gave Rab9 promoter act 1.4%, FLuc counter 0.3% and NPC1 promoter act 1.3%.
O=c1cc(N2CCN(c3ccc(F)cc3)CC2)[nH]c(=O)n1-c1cccc(Br)c1 was read as FLuc counter -15.6%.
CC(C)Cc1ccc(/C=C/C(=O)NC2CC2)cc1 was read as Rab9 promoter act 3.55µM*, Luc counter -0.1%, SMN2 splice enh inconclusive, FLuc counter 4.78µM* and NPC1 promoter act inconclusive.
Screening O=C(NCc1csc(-c2cccs2)n1)c1ccccc1 returned Rab9 promoter act 23.4%, FLuc counter inconclusive and NPC1 promoter act inconclusive.
`O=C(Nc1ccc2c(c1)OCO2)N1CCN(c2ccc(F)cc2)CC1` gave Rab9 promoter act inconclusive, Luc counter -0.2%, SMN2 splice enh 22.2%, FLuc counter 23.9µM* and NPC1 promoter act inconclusive.
For COc1ccc(C(=O)OCc2csc(C)n2)c(O)c1 the results were Rab9 promoter act inconclusive, Luc counter 0.8%, SMN2 splice enh 1.8%, FLuc counter 15.1µM* and NPC1 promoter act inconclusive.
`CC(C)(C)OC(=O)N1CCC(c2c(C(=O)NCc3ccco3)cnn2-c2ccccc2)CC1` gave FLuc counter -5.2%.
For CCCn1c(/N=C/c2ccccc2O)nc2ccccc21 the results were Rab9 promoter act -0.5%, Luc counter -2.4%, SMN2 splice enh -2.9%, FLuc counter -0.4% and NPC1 promoter act -4.3%.
For CC(=O)c1ccc(OCc2cc(C(=O)N3CCN(c4ccccc4)CC3C)no2)cc1 (stereo not drawn) the results were Rab9 promoter act 1.26µM*, FLuc counter 8.49µM* and NPC1 promoter act 1.58µM*.
Screening CCc1ccc(C2c3c(-c4ccccc4O)n[nH]c3C(=O)N2Cc2cccnc2)cc1 (stereo not drawn) returned SMN2 splice enh 2.6% and FLuc counter -6.4%.
For C/C(=N/NC(=O)c1cccs1)c1cccs1 the results were Rab9 promoter act 2.51µM*, FLuc counter 10.7µM* and NPC1 promoter act inconclusive.
For COc1ccc(-c2[nH]ncc2/C=N\NC(=O)c2cccs2)cc1OC the results were Rab9 promoter act -2.7%, FLuc counter 19µM* and NPC1 promoter act 1.5%.
Screening O=C(/C=C/c1ccc([N+](=O)[O-])cc1)NCc1cccs1 returned Rab9 promoter act -0.2%, Luc counter -1.8%, SMN2 splice enh -33.6%, FLuc counter inconclusive and NPC1 promoter act -3.5%.
`Nc1ccc2c(c1Cl)C(=O)c1ccc(N)c(Cl)c1C2=O` gave Rab9 promoter act 2.24µM*, FLuc counter 12µM* and NPC1 promoter act inconclusive.
O=C(Nc1ccc(SC(F)F)cc1)c1cc(-c2cccs2)on1 was read as FLuc counter -14.1%.
`O=C(Nc1nnc(C2CC2)s1)C1CCCCC1` gave Rab9 promoter act 10.2%, FLuc counter -15.1% and NPC1 promoter act 12.2%.
`COc1cccc(NC(=O)c2c(C)nn(-c3ccccc3)c2Cl)c1` gave Rab9 promoter act inconclusive, FLuc counter 16.9µM* and NPC1 promoter act 17.8%.
For Cn1nc(-c2ccccc2F)c2cc(C(=O)Nc3ccc4c(c3)OCCO4)sc21 the results were Rab9 promoter act 10.3%, Luc counter -4.7%, SMN2 splice enh 28.5%, FLuc counter 9.53µM* and NPC1 promoter act -3.0%.
`CN(C)S(=O)(=O)N1CCc2ccc(NC(=O)c3ccc(C(F)(F)F)cc3)cc2C1` gave Rab9 promoter act -24.8%, FLuc counter 4.78µM* and NPC1 promoter act -12.6%.
`Cc1ccccc1NC(=O)CSc1nc2ccc(NC(=O)CCc3ccccc3)cc2s1` gave FLuc counter -14.0%.
Screening COC(=O)CNc1c(-c2ccccn2)nc2ccc(Br)cn12 returned Rab9 promoter act 0.891µM*, Luc counter -27.4%, SMN2 splice enh 5.01µM*, FLuc counter 3.38µM* and NPC1 promoter act 1.58µM*.
Screening CCN(CC)CCCNC(=O)C1CCN(S(C)(=O)=O)CC1 returned FLuc counter 0.1%.
Screening Cc1ccc(C(=O)Nc2ccc3c(c2)CCC3)cc1S(=O)(=O)N1CCOCC1 returned Rab9 promoter act 2.24µM*, Luc counter -1.5%, SMN2 splice enh inconclusive, FLuc counter 16.9µM* and NPC1 promoter act inconclusive.
O=C(NCC1CC1(Cl)Cl)Nc1ccc(Cl)c(Cl)c1 (stereo not drawn) was read as Rab9 promoter act inconclusive, FLuc counter 16.9µM* and NPC1 promoter act inconclusive.
